Assay outcomes: PubChem, National Center for Advancing Translational Sciences (NCATS)
VACV mCherry inh: inhibitors of vaccinia virus infection (mCherry reporter signal); Vaccinia virus mCherry reporter infection, fluorescence; Potency, µM (series often up to 36.5 µM), for the others: top-dose activity change, negative = inhibition, hits mostly inhibitors; hit rate 0.63% among 310,000; calls by dose curve; tested in A549 cells; also: nearly all actives have a fitted effect of over 35% in size
Vaccinia Venus: vaccinia inhibition (Venus reporter); hit rate 0.46% among 330,000; Potency, µM (top dose mostly 36.5 µM), without a hit: top-dose activity change, negative = inhibition, most hits filed as inhibitors; Vaccinia virus Venus reporter expression, fluorescence; AID 720580; calls by dose curve; tested in A549 cells; also: nearly all actives have a fitted effect of over 30% in size
MARV entry inh: inhibitors of Marburg virus binding or cell entry. Marburg virus pseudotyped entry inhibition, cell reporter. Potency, µM (top dose mostly 37.8 µM), inactives show at the top dose activity change, negative = inhibition, most hits filed as inhibitors. hit rate 1.8% among 300,000. AID 540276; calls by dose curve; tested in HEK293 cells
LASV entry inh: Lassa virus entry inhibition; Lassa virus pseudotype entry inhibition, cell reporter; Potency, µM (doses to about 37.9 µM), without a hit: top-dose activity change, negative = inhibition, actives largely listed as inhibitors; hit rate 1.2% among 300,000; AID 540256; calls by dose curve; tested in HEK293 cells; also: nearly all actives have a fitted effect of over 50% in size
Sm TGR inh: blocks Schistosoma mansoni thioredoxin glutathione reductase. Q962Y6. purified TGR, DTNB reduction, TNB absorbance 405 nm. Potency, µM (series often up to 114 µM), for inactives: at the top dose activity change, negative = inhibition, actives largely listed as inhibitors. hit rate 3% among 360,000. AID 485364; active = well fitted inhibition curve with a large enough effect; inconclusive = small, poorly fitted or top-dose-only effect; inactive = no such curve, though single readings can be large or run the other way; also: nearly all actives have a fitted effect of over 60% in size
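First, TGR (20 nM dispensed) and NADPH were mixed with compound. Second, a 15 min room-temperature incubation followed. Third, further NADPH and then DTNB were added to start the reaction. Finally, TNB absorbance was monitored kinetically.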
FMDV inh: antivirals against foot and mouth disease virus; FMDV antiviral cell-based qHTS; Potency, µM (highest dose often 57.9 µM), without a hit: at the top dose activity change, negative = inhibition, usual class: inhibitors; hit rate 1.2% among 410,000; calls by dose curve; tested in HEK293T cells; also: read-out not given here; nearly all actives have a fitted effect of over 45% in size
An asterisk follows results filed as active; [ ] = dose if it differs, or a comment. An excerpt weighted towards active compounds, which were near 5.4% of everything screened. % is scaled to controls: 0 for no effect and ±100 for the full control effect; potency is read from the fitted curve at half-maximal effect.

Results for Cc1cc2n(n1)CCC(=O)N2Cc1ccc(C(=O)Nc2ccc(F)cc2F)cc1 ?
VACV mCherry inh: -18%; Vaccinia Venus: -6%; LASV entry inh: -20%[46.1 µM]; Sm TGR inh: 4%; FMDV inh: -12%

How did C/C(=N\N1C(=O)c2ccccc2NC1c1ccco1)c1ccccc1O (centres undefined) do in these assays?
MARV entry inh: 8.2µM*; LASV entry inh: inconclusive; Sm TGR inh: 2%; FMDV inh: 11%

Results for O=C(NCc1ccco1)C(c1ccc(F)cc1)N(Cc1cccnc1)C(=O)Cn1nnc2ccccc21 (centres undefined) ?
Vaccinia Venus: -4%; MARV entry inh: 3%; LASV entry inh: 6%; Sm TGR inh: inconclusive; FMDV inh: -16%

What do the screens show for `ClC1CCCC(Cl)C1Cn1nnc(N2CCCC2)n1` (centres undefined)?
MARV entry inh: 24%[46.1 µM]

What do the screens show for `CCN(Cc1ccccc1)S(=O)(=O)c1ccc(C(=O)N(CCCN(C)C)c2nc3cc(C)cc(C)c3s2)cc1`?
VACV mCherry inh: inconclusive; Vaccinia Venus: inconclusive; MARV entry inh: 10µM*; LASV entry inh: inconclusive; Sm TGR inh: 18%; FMDV inh: -22%

Results for COc1cc(OC)c2cc(C(=O)N/N=C/c3ccccc3O)[nH]c2c1 ?
VACV mCherry inh: 1.1µM*; Vaccinia Venus: inconclusive; Sm TGR inh: 32%; FMDV inh: -16%

Results for Cc1cccc(C(=O)Nc2sc3c(c2C(=O)O)CCCC3)c1 ?
VACV mCherry inh: inconclusive; Vaccinia Venus: inconclusive; MARV entry inh: 2µM*; LASV entry inh: inconclusive; Sm TGR inh: -13%; FMDV inh: -10%

Results for Cc1ncc2c(c1CNC(=O)c1cncs1)CCN(C(=O)c1csc(-c3cccs3)n1)C2 ?
VACV mCherry inh: -4%; Vaccinia Venus: 11%; FMDV inh: -4%

What do the screens show for `Cc1nn(CC(=O)Nc2ccc3c(c2)nc2n3CCN(C3CCCCC3)C2)c(=O)c2ccccc12`?
VACV mCherry inh: -15%; Vaccinia Venus: -7%; MARV entry inh: inconclusive; LASV entry inh: inconclusive; Sm TGR inh: 18µM*; FMDV inh: -30%

How did Cc1cc(C)nc(SCc2ccc(C(=O)NNC(=O)Nc3cccc(Cl)c3)cc2)n1 do in these assays?
VACV mCherry inh: 14µM*; Vaccinia Venus: 11µM*; MARV entry inh: inconclusive; LASV entry inh: 11µM*; Sm TGR inh: -6%; FMDV inh: 8%

How did Cc1ccc(S(=O)(=O)Nc2cccc3ncccc23)cc1 do in these assays?
VACV mCherry inh: -15%; Vaccinia Venus: -8%; Sm TGR inh: -1%; FMDV inh: -12%

What do the screens show for `COC(=O)C/C=C/[C@@H](C)[C@@H](/C=N/OC[C@@H](O)COCc1ccco1)NS(=O)(=O)c1ccc(C)cc1`?
MARV entry inh: 21%[14.2 µM]

How did O=C(CNC(=O)C1CCCCC1)OCC(=O)c1ccccc1 do in these assays?
VACV mCherry inh: 37%; Vaccinia Venus: 4%

Results for CCOc1ccc(OCC)c(NC(=O)CN(C)S(=O)(=O)c2ccc3[nH]c(=O)oc3c2)c1 ?
VACV mCherry inh: -11%; Vaccinia Venus: -8%; LASV entry inh: -20%[46.1 µM]; Sm TGR inh: -1%; FMDV inh: -32%

What do the screens show for `O=C(Nc1ccc(C(=O)N2CCCCC2)cc1)c1ccc(Br)cc1`?
Vaccinia Venus: inconclusive; MARV entry inh: 4%; LASV entry inh: 7%; Sm TGR inh: 2%; FMDV inh: -7%

Results for COc1ccc(CC2C(=O)NC(=O)NC2=O)c(OC)c1 ?
VACV mCherry inh: inactive; Vaccinia Venus: -12%; MARV entry inh: -12%; LASV entry inh: 2%; Sm TGR inh: 50µM*; FMDV inh: -10%

How did Cc1ccc(C(=O)NCc2ccccc2)cc1NC(=O)c1nsc2ccccc12 do in these assays?
VACV mCherry inh: -6%; Vaccinia Venus: -15%; LASV entry inh: -16%[46.1 µM]; Sm TGR inh: -3%; FMDV inh: 32%

What do the screens show for `CC(C)CN1CCC(=O)N([C@H](CSc2ccc(Br)cc2)c2ccccc2)CC1`?
VACV mCherry inh: -14%; Vaccinia Venus: -12%; Sm TGR inh: 2.8µM*; FMDV inh: 10%

Results for COc1ccc(-c2ccc(/C=N/NC(=O)Cc3nnc(N)s3)o2)cc1Cl ?
Sm TGR inh: 56µM*; FMDV inh: -5%

How did CCN(CC)CCCN=C1N[C@@H](c2cccc(F)c2)C(C(=O)OC)=C(C)N1Cc1ccccc1 do in these assays?
VACV mCherry inh: inconclusive; Vaccinia Venus: 28µM*; FMDV inh: 0%

What do the screens show for `CNCCCN1c2ccccc2CCc2ccccc21`?
VACV mCherry inh: -10%; Vaccinia Venus: -23%; MARV entry inh: 1.3µM*; LASV entry inh: -12%; Sm TGR inh: -11%; FMDV inh: -7%

Results for Cc1cc(Nc2cccc(Cl)c2)nc2ccc(NC(=O)COc3ccc(Cl)cc3)cc12 ?
VACV mCherry inh: -9%; Vaccinia Venus: -10%; LASV entry inh: -3%[46.1 µM]; Sm TGR inh: -1%; FMDV inh: -18%

How did C=C1C(=O)C=C[C@]2(C)C[C@@H]3OC(=O)[C@](C)(O)[C@H]3C[C@@H]12 do in these assays?
VACV mCherry inh: inconclusive; Vaccinia Venus: inconclusive; Sm TGR inh: -33%; FMDV inh: 28µM*

How did CCOC(=O)C1Nc2ccc(C)cc2C2C=CCC12 (centres undefined) do in these assays?
VACV mCherry inh: inactive; Vaccinia Venus: -21%; FMDV inh: -6%

How did CCOc1cc(C2NC(=O)N(C)C(C)=C2C(=O)OC)cc(Br)c1O (centres undefined) do in these assays?
VACV mCherry inh: -22%; Vaccinia Venus: -6%; MARV entry inh: -15%[46.1 µM]; LASV entry inh: 4%; Sm TGR inh: 50µM*; FMDV inh: 1%

How did Cc1ccc([C@H]2/C(=C(\O)c3cnn(-c4ccccc4)c3C)C(=O)C(=O)N2CCN2CCOCC2)o1 do in these assays?
MARV entry inh: 10%

How did Oc1oc(C=Nc2ccc(F)cc2F)c2ccccc12 do in these assays?
VACV mCherry inh: -8%; Vaccinia Venus: -10%; Sm TGR inh: 50µM*; FMDV inh: 14%

What do the screens show for `O=[N+]([O-])c1ccc(/C=C/c2ccc3ccccc3n2)cc1`?
VACV mCherry inh: -14%; Vaccinia Venus: -6%; MARV entry inh: inconclusive; LASV entry inh: 2µM*; Sm TGR inh: 6%; FMDV inh: -65%

How did CCOc1ccc(-c2cccc(NS(=O)(=O)c3c(C)cc(C)cc3C)c2)nn1 do in these assays?
VACV mCherry inh: -4%; Vaccinia Venus: -12%; LASV entry inh: -13%[46.1 µM]; Sm TGR inh: 8%; FMDV inh: -3%
